Consider 31 molecules from PubChem BioAssay (NCATS).

Results filed as inconclusive are left out. A call without a number means that no potency is given here. Activity calls are given as the source filed them. Calls follow the shape of the dose curve; as a rule, active = well fitted cell-killing curve with a large enough effect; inconclusive = small, poorly fitted or top-dose-only effect, or effect the other way; inactive = no such curve, though single readings can be large or run the other way.
Potency is read from the fitted curve at half-maximal effect.

A short description of this test: qHTS of pediatric cancer cell lines to identify multiple opportunities for drug repurposing: Confirmatory screen for SJ-GBM2 cells (AID 1347116).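 Also: 48 hour compound exposure; nearly all actives have a fitted effect of over 60% in size.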 The note with it: SJ-GBM2 glioblastoma cells, viability; series mostly up to 45.9 µM. An excerpt:
Drug repurposing or repositioning has been offered as a strategy for drug development in oncology programs. This approach has special potential for childhood cancers and other rare or orphan diseases, where the expected return on new drug development has been a disincentive to pharmaceuticals.
In this project we exploit the poly-pharmacology of drugs to discover new indications via phenotypic screening of a panel of 19 well-characterized cell lines derived from solid tumors seen in children and adolescents. The goal is to identify approved drugs with previously unrecognized anticancer properties that has the potential to reveal new mechanisms and biological processes involved in carcinogenesis or drug resistance. We employed a titration-based paradigm (quantitative high-throughput screening or qHTS), where all compounds were tested at multiple concentrations for their effect on cell viability. Concentration-response curves (CRCs) were derived directly from the primary screen, and both potency and efficacy values were used to identify compounds with robust bioactivity profiles. We screened the NIH Chemical Genomics Center (NCGC) Pharmaceutical Collection (NPC) and Mechanism Interrogation Plate (MIPE) small molecule collections of approved and investigational compounds against these cell lines; and measured metabolically active cells after 48 hours of compound treatment as a proxy for cell viability.
Assay Submitter: Nathalia J. Martinez, National Center for Advancing Translational Sciences, National Institutes of Health, Rockville, MD, USA; email: natalia.martinez@nih.gov
[1] Shen, M et al. Quantitative high-throughput phenotypic screening of pediatric cancer cell lines identifies multiple opportunities for drug repurposing. Oncotarget 2017 Dec 19;9(4):4758-4772. PMID 29435139.
The cells were obtained from University of North Carolina (UNC), Pediatric Preclinical Testing Program (PPT), and Coriell Institute (CI).
qHTS cell viability assay:
Cells were assayed in growth media at a density of 500-1,000 cells/well. Five microliters of cells were dispensed into 1,536-well, white, solid-bottom, TC-treated plates (Greiner Bio One) using a multidrop dispenser and incubated at 37 degrees C, 5% CO2, under a humidified atmosphere for 5 hours. Twenty-three nanoliters of compounds and controls (neutral control DMSO or positive control bortezomib at final concentration of 2.3 µM) were subsequently transferred by Kalypsys pintool. For primary screens, the MIPE collection was tested at 11-point dilutions (final concentrations range from 0.78 nM to 46 µM) and the NPC collection at 8-point dilutions (final concentrations range from 0.59 nM to 46 µM). Compounds tested in follow-up screens were assayed at 11-point dilutions. Cells were incubated for 48 hours, followed by addition of 3 uL of CellTiter-Glo (Promega). After a 15 min incubation at room temperature, samples were analyzed for luminescence intensity using a ViewLux High-throughput CCD imager equipped with clear filters.
(In general: In qHTS, concentration-response curves come from the screen itself.)
As to `Nc1ccc(-c2ccc3ncc4ccc(=O)n(-c5cccc(C(F)(F)F)c5)c4c3c2)cn1`, the Potency is 0.233 µM (active).
`CC1C(=O)OC2C(O)C34C5CC(C(C)(C)C)C36C(OC(=O)C6O)OC4(C(=O)O5)C12O` (stereo unspecified): the Potency result is “inactive”.
For the molecule `C=CC(=O)Nc1cccc(Sc2nc(Nc3ccc(N4CCN(C)CC4)cc3)ncc2Cl)c1`, the Potency was 14.7 µM (active).
`Cc1c(C(=O)Nc2ccc(N3C[C@@H](C)O[C@@H](C)C3)nc2)cccc1-c1ccc(OC(F)(F)F)cc1`: the Potency result was “inactive”.
Turning to `CCN(CCO)CCCOc1ccc2c(Nc3cc(CC(=O)Nc4cccc(F)c4)[nH]n3)ncnc2c1`, the Potency entry is “inactive”.
The same measure, in the same setting: in the case of `CC(C)C[C@H](NC(=O)c1cc2ccccc2s1)C(=O)N1CCN(C(=O)[C@H](CO)NS(=O)(=O)c2ccc(Cl)cc2Cl)CC1` it was “inactive”.
Consider `CC(C)(C)c1[nH]cnc1C=c1[nH]c(=O)c(=Cc2ccccc2)[nH]c1=O`, for which the outcome was “inactive [at 0.556 µM]”.
On to `CO[C@H]1/C=C\O[C@@]2(C)Oc3c(C)c(O)c4c(O)c(c(C=NN5CCN(C6CCCC6)CC5)c(O)c4c3C2=O)NC(=O)C(C)=CC=C[C@H](C)[C@H](O)[C@@H](C)[C@@H](O)[C@@H](C)[C@H](OC(C)=O)[C@H]1C`, for which the Potency entry was “inactive”.
Still for that read-out and setting: in the case of `COC(=O)[C@H](c1ccccc1Cl)N1CCc2sccc2C1` it was “inactive”; in that of `Cc1cc(CS(=O)(=O)c2ccccc2)cc(OCc2ccc(CN3CCC[C@H]3CO)cc2)c1`, “inactive”; in that of `FC(F)(F)c1ccc(C=Cc2nc(COc3ccc(CCCCn4ccnn4)cc3)co2)cc1`, “inactive”.
As to `CO[C@H]1/C=C\O[C@@]2(C)Oc3c(C)c(O)c4c(O)c(c5c(nc6cc(C)ccn65)c4c3C2=O)NC(=O)C(C)=CC=C[C@H](C)[C@H](O)[C@@H](C)[C@@H](O)[C@@H](C)[C@H](OC(C)=O)[C@H]1C`, the Potency entry was “inactive”.
In the case of `COc1cc2c(cc1Cc1cccc(Cl)c1F)c(=O)c(C(=O)O)cn2[C@H](CO)C(C)C`, the Potency result is “inactive”.
Regarding `C[C@@H]1O[C@@H](O[C@H]2CC[C@@]3(C)[C@H](CC[C@@H]4[C@H]3C[C@@H](O)[C@]3(C)[C@@H](C5=CC(=O)OC5)CC[C@]43O)C2)C[C@H](O)[C@@H]1O[C@H]1C[C@H](O)[C@H](O[C@H]2C[C@H](O)[C@@H](O)[C@@H](C)O2)[C@H](C)O1` (stereo in doubt), the Potency is 0.302 µM (active).
For `CC(C)n1c(C=C[C@H](O)C[C@H](O)CC(=O)O)c(-c2ccc(F)cc2)c2ccccc21`, the Potency is 13.1 µM (active).
For `O=C(c1ccc(F)c(F)c1Nc1ccc(I)cc1F)N1CC(O)([C@H]2CCCCN2)C1`, the Potency entry was “inactive”.
On to `CCC[C@H](N[C@@H](C)C(=O)N1[C@@H]2CCCC[C@H]2C[C@H]1C(=O)O)C(=O)OCC`, for which the Potency entry was “inactive”.
As for `COC1CCC(C(=O)c2ccc3nc4c(cc3c2)CCCO4)CC1` (stereo unspecified), the Potency entry is “inactive”.
Take `COc1cc2ncnc(Nc3cc(Br)c(O)c(Br)c3)c2cc1OC`: the Potency entry is “inactive”.
Turning to `CCCCn1c(=O)n(Cc2ccccc2F)c(=O)c2[nH]c(Cc3ccc(NC(C)=O)cc3)nc21`, the Potency was 11.7 µM (active).
Turning to `CN[C@@H]1CN(c2ccc3c(=O)c(C(=O)O)cn(-c4nccs4)c3n2)C[C@@H]1OC`, the Potency was 10.2 µM (active).
Still for that read-out and setting: next, `COc1ccc(-c2ccc3ncc4c(c3c2)n(-c2ccc(N3CCNCC3)c(C(F)(F)F)c2)c(=O)n4C)cn1`: 0.465 µM (active); `CC1(C)OC2CC3C4CC(F)C5=CC(=O)C=CC5(C)C4C(O)CC3(C)[C@]2(C(=O)CO)O1` (stereo partly specified): “inactive”.
As for `CCNC(=O)c1noc(-c2cc(C(C)C)c(O)cc2O)c1-c1ccc(CN2CCOCC2)cc1`, the Potency was 0.208 µM (active).
As for `Cc1ccc2c(c1)C(=O)[C@]1(O)CCN(c3ccccc3)C1=N2`, the Potency result was “inactive”.
On to `CCCC1OC2C[C@@H]3[C@H]4CCC5=CC(=O)C=C[C@]5(C)[C@H]4C(O)C[C@]3(C)[C@]2(C(=O)CO)O1` (stereo partly specified), for which the Potency was 1.47 µM (active).
The same measure, in the same setting: in the case of `Cc1nn(Cc2ccccc2Cl)c(C)c1CN(C)CC(O)COc1ccc(Cl)cc1` (stereo unspecified) it was “inactive”; in that of `CC(C)CN(C[C@H](O)[C@H](Cc1ccccc1)NC(=O)O[C@H]1CCOC1)S(=O)(=O)c1ccc(N)cc1`, “inactive”.
As to `COc1cc([C@@H]2c3cc4c(cc3[C@@H](O[C@@H]3O[C@@H]5CO[C@@H](C)O[C@@H]5[C@H](O)[C@@H]3O)[C@H]3COC(=O)[C@H]23)OCO4)cc(OC)c1O`, the Potency was 9.27 µM (active).
The same measure, in the same setting: in the case of `O=C1Nc2ccc(I)cc2C1=Cc1cc(Br)c(O)c(Br)c1` it was “inactive”.
Regarding `CCC(=O)OCC(=O)[C@@]1(OC(=O)CC)[C@@H](C)C[C@@H]2[C@H]3CCC4=CC(=O)C=C[C@]4(C)[C@@]3(F)[C@@H](O)C[C@@]21C`, the Potency entry is “inactive”.
